# From ChEMBL document CHEMBL1961873, “Compounds: GSK PKIS; Assays: Nanosyn kinase panel” (2012)
# Experiments:
# [1] = biological target: T1, Ephrin type-B receptor 2 (Homo sapiens) (UniProt P29323); conditions: at 1 µM
# T1 sequence (whole entry): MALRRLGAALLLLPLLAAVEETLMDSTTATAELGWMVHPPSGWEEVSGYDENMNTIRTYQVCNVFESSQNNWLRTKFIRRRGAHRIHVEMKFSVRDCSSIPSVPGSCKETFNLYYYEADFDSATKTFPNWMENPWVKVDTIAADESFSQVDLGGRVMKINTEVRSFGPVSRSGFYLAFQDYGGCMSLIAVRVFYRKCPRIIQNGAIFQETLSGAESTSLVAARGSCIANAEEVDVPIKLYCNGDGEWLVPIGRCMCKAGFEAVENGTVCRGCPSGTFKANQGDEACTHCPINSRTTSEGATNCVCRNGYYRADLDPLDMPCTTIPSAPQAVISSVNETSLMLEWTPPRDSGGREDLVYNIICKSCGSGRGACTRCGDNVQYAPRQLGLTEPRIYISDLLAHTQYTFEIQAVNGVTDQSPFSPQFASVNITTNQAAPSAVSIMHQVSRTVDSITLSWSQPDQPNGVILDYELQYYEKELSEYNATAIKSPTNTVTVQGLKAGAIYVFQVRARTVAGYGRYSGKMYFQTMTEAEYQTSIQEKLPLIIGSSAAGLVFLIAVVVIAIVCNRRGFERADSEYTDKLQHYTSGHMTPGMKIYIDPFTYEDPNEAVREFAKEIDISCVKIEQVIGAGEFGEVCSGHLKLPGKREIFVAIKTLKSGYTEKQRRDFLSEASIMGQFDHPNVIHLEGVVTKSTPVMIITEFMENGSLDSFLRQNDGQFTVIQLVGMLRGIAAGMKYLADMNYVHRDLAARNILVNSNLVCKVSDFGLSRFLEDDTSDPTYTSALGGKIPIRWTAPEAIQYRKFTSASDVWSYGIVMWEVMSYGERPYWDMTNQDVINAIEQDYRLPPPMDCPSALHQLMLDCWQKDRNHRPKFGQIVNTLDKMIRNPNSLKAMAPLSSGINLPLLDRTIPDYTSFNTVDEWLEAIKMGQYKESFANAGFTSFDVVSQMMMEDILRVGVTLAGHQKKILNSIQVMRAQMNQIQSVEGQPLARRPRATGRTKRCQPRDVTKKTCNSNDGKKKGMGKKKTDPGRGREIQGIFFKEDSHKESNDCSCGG
# [2] = biological target: T2, Ephrin type-B receptor 3 (Homo sapiens) (UniProt P54753); conditions: at 0.1 µM
# T2 sequence (whole entry): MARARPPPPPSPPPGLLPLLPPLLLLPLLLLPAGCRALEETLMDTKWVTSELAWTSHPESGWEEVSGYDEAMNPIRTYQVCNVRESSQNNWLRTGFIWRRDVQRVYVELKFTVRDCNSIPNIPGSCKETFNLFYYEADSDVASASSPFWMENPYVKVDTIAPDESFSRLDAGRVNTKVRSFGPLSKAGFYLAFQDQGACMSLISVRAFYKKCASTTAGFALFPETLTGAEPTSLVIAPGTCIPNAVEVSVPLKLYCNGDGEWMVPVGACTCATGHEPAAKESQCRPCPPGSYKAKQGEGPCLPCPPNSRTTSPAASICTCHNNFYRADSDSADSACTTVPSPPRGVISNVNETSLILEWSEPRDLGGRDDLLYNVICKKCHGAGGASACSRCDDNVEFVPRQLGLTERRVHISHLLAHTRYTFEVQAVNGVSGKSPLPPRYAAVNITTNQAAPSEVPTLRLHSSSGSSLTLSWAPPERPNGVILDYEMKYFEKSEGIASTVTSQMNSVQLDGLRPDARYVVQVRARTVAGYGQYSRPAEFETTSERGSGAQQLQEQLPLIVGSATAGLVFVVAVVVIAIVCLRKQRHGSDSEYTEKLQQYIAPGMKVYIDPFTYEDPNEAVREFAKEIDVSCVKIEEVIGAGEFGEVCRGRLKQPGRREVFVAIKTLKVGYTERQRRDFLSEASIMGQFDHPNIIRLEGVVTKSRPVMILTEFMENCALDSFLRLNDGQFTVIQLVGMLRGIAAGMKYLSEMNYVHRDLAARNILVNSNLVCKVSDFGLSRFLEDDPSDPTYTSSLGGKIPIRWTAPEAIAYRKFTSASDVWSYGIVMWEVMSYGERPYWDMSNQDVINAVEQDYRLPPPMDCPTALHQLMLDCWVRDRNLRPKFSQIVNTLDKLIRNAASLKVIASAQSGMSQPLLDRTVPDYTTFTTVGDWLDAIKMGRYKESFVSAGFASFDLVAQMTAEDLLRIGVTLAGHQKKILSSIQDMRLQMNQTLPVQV
# [3] = biological target: T2, Ephrin type-B receptor 3 (Homo sapiens); conditions: at 1 µM
# [4] = biological target: T3, Ephrin type-B receptor 4 (Homo sapiens) (UniProt P54760); conditions: at 0.1 µM
# T3 sequence (whole entry): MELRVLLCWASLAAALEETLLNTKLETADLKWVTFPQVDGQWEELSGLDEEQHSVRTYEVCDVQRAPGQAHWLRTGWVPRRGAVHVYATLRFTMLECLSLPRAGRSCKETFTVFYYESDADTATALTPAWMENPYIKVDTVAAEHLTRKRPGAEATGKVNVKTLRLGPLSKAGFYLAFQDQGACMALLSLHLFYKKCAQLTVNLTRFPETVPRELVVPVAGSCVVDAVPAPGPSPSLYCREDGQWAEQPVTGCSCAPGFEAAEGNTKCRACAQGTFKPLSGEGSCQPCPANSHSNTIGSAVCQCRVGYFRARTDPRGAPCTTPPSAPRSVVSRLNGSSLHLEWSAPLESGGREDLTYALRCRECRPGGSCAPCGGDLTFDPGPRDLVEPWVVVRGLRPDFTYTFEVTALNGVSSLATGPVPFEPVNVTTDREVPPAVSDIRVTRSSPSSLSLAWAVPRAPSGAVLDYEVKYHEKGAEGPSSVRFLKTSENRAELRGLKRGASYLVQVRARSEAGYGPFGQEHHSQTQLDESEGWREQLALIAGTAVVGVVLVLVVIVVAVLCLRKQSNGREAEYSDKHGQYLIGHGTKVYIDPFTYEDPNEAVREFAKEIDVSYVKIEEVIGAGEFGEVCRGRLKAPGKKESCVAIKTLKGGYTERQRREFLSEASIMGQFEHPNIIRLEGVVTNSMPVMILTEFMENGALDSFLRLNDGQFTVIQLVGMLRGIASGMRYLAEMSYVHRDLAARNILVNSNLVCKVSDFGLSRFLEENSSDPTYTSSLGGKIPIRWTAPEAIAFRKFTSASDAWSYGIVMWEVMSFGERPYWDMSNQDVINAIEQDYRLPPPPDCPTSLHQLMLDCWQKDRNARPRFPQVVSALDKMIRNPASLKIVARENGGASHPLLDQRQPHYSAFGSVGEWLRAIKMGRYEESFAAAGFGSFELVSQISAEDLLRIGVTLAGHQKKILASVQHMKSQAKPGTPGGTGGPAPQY
# [5] = biological target: T3, Ephrin type-B receptor 4 (Homo sapiens); conditions: at 1 µM
# [6] = biological target: Receptor tyrosine-protein kinase erbB-2 (Homo sapiens) (UniProt P04626); conditions: at 0.1 µM
# Sequence of Receptor tyrosine-protein kinase erbB-2 (Homo sapiens) (P04626 whole entry): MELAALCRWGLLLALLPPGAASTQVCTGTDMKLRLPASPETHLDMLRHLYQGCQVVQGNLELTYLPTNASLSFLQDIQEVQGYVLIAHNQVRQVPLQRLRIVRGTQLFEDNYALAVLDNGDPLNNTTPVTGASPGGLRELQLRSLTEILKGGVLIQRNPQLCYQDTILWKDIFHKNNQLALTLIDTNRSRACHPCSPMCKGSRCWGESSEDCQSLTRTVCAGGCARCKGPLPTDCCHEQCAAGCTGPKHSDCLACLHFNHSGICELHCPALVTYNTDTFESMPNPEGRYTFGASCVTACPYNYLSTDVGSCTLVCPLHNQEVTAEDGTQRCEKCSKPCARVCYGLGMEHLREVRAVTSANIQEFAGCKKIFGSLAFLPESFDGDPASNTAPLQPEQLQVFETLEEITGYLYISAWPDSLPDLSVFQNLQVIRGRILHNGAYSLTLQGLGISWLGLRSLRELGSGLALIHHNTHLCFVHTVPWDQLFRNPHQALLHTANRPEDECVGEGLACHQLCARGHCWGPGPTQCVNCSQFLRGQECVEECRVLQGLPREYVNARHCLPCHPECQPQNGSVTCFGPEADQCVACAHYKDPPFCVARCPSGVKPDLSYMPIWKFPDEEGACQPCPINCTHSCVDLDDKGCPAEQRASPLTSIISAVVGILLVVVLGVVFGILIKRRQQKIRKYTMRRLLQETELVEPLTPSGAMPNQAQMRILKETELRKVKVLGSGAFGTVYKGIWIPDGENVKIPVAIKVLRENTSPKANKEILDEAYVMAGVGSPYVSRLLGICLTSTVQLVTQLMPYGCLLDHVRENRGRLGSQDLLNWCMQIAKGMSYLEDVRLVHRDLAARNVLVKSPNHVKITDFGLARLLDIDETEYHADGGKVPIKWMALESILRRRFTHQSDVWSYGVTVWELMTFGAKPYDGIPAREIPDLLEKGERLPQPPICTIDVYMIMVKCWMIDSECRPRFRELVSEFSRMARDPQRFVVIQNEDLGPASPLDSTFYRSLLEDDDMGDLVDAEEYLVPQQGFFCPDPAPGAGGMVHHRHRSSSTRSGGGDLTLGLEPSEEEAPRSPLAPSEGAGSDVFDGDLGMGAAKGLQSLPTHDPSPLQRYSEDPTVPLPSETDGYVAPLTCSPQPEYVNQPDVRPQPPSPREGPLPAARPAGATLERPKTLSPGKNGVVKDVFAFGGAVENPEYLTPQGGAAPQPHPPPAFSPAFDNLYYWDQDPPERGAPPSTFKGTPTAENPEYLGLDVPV
# [7] = biological target: Receptor tyrosine-protein kinase erbB-2 (Homo sapiens) (UniProt P04626); conditions: at 1 µM
# [8] = biological target: Receptor tyrosine-protein kinase erbB-4 (Homo sapiens) (UniProt Q15303); conditions: at 0.1 µM
# Sequence of Receptor tyrosine-protein kinase erbB-4 (Homo sapiens) (Q15303 whole entry): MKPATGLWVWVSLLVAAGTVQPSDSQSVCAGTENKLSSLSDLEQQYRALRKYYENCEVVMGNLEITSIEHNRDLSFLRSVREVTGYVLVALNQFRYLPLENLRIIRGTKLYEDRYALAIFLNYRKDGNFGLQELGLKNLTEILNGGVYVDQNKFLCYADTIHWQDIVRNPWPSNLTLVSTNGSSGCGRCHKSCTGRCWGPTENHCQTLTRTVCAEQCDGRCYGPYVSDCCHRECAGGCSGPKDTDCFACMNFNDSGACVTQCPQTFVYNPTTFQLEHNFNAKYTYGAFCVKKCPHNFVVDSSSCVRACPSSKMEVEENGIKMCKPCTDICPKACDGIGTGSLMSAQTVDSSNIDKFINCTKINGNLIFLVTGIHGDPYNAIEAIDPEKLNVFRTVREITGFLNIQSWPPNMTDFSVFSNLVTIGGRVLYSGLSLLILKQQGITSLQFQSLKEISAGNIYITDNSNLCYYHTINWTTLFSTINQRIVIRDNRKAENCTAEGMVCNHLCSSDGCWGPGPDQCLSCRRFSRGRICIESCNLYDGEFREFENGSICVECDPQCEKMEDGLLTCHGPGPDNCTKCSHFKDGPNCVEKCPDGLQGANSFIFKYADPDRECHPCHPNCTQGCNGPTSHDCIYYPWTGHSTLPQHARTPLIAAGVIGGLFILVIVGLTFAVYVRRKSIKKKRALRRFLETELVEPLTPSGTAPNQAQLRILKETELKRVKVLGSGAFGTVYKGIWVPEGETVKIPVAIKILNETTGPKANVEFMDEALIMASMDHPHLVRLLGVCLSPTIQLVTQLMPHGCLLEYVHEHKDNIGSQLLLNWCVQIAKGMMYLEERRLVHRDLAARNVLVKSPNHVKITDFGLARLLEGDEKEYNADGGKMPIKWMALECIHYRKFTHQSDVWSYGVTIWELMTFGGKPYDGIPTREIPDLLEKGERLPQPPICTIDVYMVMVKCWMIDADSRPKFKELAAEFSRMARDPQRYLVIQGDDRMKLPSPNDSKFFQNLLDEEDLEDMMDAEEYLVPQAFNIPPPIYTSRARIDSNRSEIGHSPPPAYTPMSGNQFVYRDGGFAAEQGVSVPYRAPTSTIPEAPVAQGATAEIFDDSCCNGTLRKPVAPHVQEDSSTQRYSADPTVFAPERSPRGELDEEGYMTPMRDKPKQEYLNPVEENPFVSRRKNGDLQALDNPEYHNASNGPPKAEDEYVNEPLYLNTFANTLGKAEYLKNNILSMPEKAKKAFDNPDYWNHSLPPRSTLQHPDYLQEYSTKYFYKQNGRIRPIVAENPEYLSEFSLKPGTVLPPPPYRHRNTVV
# [9] = biological target: Receptor tyrosine-protein kinase erbB-4 (Homo sapiens) (UniProt Q15303); conditions: at 1 µM
# [10] = biological target: Tyrosine-protein kinase Fer (Homo sapiens) (UniProt P16591); conditions: at 0.1 µM;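 further: reported figures are averaged percent inhibition of FER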
# Sequence of Tyrosine-protein kinase Fer (Homo sapiens) (P16591 whole entry, looked up): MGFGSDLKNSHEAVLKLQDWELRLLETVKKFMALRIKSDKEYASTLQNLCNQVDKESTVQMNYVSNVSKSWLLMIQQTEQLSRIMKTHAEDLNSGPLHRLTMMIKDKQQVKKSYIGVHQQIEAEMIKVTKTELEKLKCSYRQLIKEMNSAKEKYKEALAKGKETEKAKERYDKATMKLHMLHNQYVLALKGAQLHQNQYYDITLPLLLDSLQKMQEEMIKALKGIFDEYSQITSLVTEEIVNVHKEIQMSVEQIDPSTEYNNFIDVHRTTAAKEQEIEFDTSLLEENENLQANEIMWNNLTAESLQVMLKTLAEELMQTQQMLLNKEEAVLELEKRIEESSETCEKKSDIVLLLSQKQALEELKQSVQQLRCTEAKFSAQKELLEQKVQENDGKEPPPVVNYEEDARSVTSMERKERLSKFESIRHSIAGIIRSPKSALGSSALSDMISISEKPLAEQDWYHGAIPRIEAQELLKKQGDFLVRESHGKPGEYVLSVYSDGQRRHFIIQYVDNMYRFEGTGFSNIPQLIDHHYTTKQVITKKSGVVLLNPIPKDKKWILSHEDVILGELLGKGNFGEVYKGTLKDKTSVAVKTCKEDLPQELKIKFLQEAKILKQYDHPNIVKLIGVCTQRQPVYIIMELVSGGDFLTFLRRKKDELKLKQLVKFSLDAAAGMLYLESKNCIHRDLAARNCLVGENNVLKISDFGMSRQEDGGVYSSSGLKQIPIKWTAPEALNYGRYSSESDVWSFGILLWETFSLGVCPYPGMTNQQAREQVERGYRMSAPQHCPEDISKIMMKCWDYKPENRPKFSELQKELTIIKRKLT
Compound,inhibition [1] [%],inhibition [2] [%],inhibition [3] [%],inhibition [4] [%],inhibition [5] [%],inhibition [6] [%],inhibition [7] [%],inhibition [8] [%],inhibition [9] [%],inhibition [10] [%]
COc1ccc(C2=C(N3CCc4ccccc43)C(=O)NC2=O)cc1,11.3,3.73,6.05,3.74,4.2,4.12,2.07,8.75,12.9,5.39
CCS(=O)(=O)c1ccc(OC)c(Nc2ncc(-c3ccccc3Cl)o2)c1,8.86,4.07,3.23,1.77,1.22,-1.67,1.42,4.14,4.95,-0.76
NC(=O)c1cc(-c2ccncc2)cc(-c2ccccc2)c1N,57.7,7.22,21.1,7.68,36,4.68,8.53,21.7,33.8,6.01
C#Cc1cccc(Nc2ncnc3ccc(OCCCCNCCS(C)(=O)=O)cc23)c1,19.4,4.21,0.73,1.68,-1.52,6.37,29.9,24.8,63.8,2.76
COc1ccc2ncn(-c3cc(O[C@H](C)c4ccccc4Cl)c(C(N)=O)s3)c2c1,12,0.01,0.43,-2.13,-1.28,2.78,2.8,1.62,4.43,2.82
CCC(=O)Nc1ccc(C)c(-c2ccc(C(=O)NCC3CC3)cc2)c1,7.83,2.63,4.65,0.55,1.51,2.99,3.96,9.79,13.9,-0.76
C[C@@H](Oc1cc(-n2cnc3ccc(OC4CCN(C)CC4)cc32)sc1C(N)=O)c1ccccc1Cl,7.99,-1.42,-0.38,-3.06,-1.28,2.36,2.65,1.1,6.83,3.05
Cc1ccc(C(=O)NC(C)C)cc1-c1ccc(C(=O)NCC2CC2)cc1,0.35,-7.05,-4.82,-0.32,-2.91,-5.52,-4.79,,,-1.9
CS(=O)(=O)CCNCc1ccc(-c2ccc3ncnc(Nc4ccc(OCc5ccccc5)c(Br)c4)c3c2)o1,6.61,-1.4,-0.23,-1.9,-0.22,10.8,73.5,42.6,79.8,2.74
Fc1ccc(-c2ncn(C3CCNCC3)c2-c2ccnc(Oc3ccc(Oc4ccccc4)cc3)n2)cc1,7.3,4.75,2.76,2.74,2.19,3.95,2.11,6.47,9.01,1.51
Fc1ccc(-c2ncn(CCCN3CCOCC3)c2-c2ccncc2)cc1,-5.28,2.51,-2.79,0.93,-0.14,-0.2,-6.58,4.44,4.14,0.26
COc1cc(Nc2ncc3c(C)nc(-c4cccc(C(F)(F)F)c4)n3n2)cc(OC)c1OC,57.1,6.46,3.53,5.85,31.1,0.82,3.68,5.34,8.32,3.27
NC(=O)c1cc(-c2ccc(F)cc2)cc(-c2ccncc2)c1N,8.83,5.88,5.99,3.64,3.21,4.35,4.97,7.7,11.7,1.98
CNC(=O)c1cncc(/C=C/c2c(C)cccc2C)c1,65.9,-1,2.29,7.98,45.7,-0.21,1.84,-1.45,2.45,1.13
COc1ccc(-c2ccc3c(NC(=O)C4CC4)n[nH]c3n2)cc1,5.25,3.22,2.79,1.54,-0.15,2.9,3.27,4.2,3.94,2
NS(=O)(=O)c1ccc(Nc2cc(-c3ccc(O)c(F)c3)n[nH]2)cc1,-1.29,-8.08,-5.11,-0.68,-0.49,-5.39,-4.29,,-6.22,5.83
O=C1Nc2ccccc2/C1=C/Nc1ccc(-n2cncn2)cc1,8.52,4.57,2.77,2.19,2.59,3.17,9.83,9.69,12.5,3.94
